Results reported in the supplement of paper PMC12350171.
Structures can show the parent of a compound that is named as a salt.

Legend:
Conditions in all cases: 20 µM
[1] = tested on: Salmonella enterica typhimurium; assay: growth AUC normalised to DMSO control (fraction of control); higher = less growth inhibition, active = hit call of the paper
Procedure, shortened: (§1)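 Pathogens were passaged twice under anaerobic conditions, then inoculated into pre-reduced mGAM plates at a starting OD578 of 0.01, with compound at 20 μM and 1% DMSO, and sealed with breathable membranes. For Haemophilus parainfluenzae, the medium was supplemented with hemin and NAD. OD578 was read every hour for 24 h in three biological replicates. Growth-curve AUC was calculated by the trapezoidal rule up to the exponential-to-stationary transition and normalised to DMSO controls on the same plate.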

[2] = tested on: Shigella flexneri; assay: as above
Procedure, shortened: as §1

[3] = tested on: Vibrio cholerae; assay: as above
Procedure, shortened: as §1

[4] = tested on: Yersinia pseudotuberculosis; assay: as above
Procedure, shortened: as §1

[5] = tested on: P. vulgatus RND KO; assay: growth AUC normalised to DMSO control (median) (fraction of control); higher = less growth inhibition, active = hit call of the paper
Procedure, shortened: (§2)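 After two overnight anaerobic passages, strains were inoculated at OD578 0.01 into mGAM in 96-well plates containing approved-drug library compounds at 20 μM and 1% DMSO. Growth was followed by reading OD578 hourly for 24 h within an anaerobic incubator. Area under the curve, taken by the trapezoidal rule up to the start of stationary phase, was normalised to same-plate vehicle wells, and the median of three biological replicates is listed.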

[6] = tested on: P. vulgatus WT; assay: as above
Procedure, shortened: as §2

[7] = tested on: S. enterica typhimurium WT; assay: as above
Procedure, shortened: as §2

[8] = tested on: S. enterica typhimurium tolC KO; assay: as above
Procedure, shortened: as §2

Measured: growth AUC normalised to DMSO control
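For growth AUC normalised to DMSO control (median) in this document: active when median AUC fell below 0.1.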

COc1cc(NS(=O)(=O)c2ccc(N)cc2)nc(OC)n1 [Sulfadimethoxine]
inactive: [1] 1.02 | [2] 1.01 | [3] 1.02 | [4] 0.987 | [5] 0.994 | [6] 1.04 | [7] 1 | [8] 0.99

CC(C)CC(=O)N[C@H](C(=O)N[C@H](C(=O)N[C@@H](CC(C)C)[C@@H](O)CC(=O)N[C@@H](C)C(=O)N[C@@H](CC(C)C)[C@@H](O)CC(=O)O)C(C)C)C(C)C [Pepstatin A]
inactive: [1] 1.01 | [2] 1.03 | [3] 1.04 | [4] 1 | [5] 1.02 | [6] 1.05 | [7] 1.01 | [8] 0.988

O=C(O)CCc1nc(-c2ccccc2)c(-c2ccccc2)o1 [Oxaprozin]
inactive: [1] 1.02 | [2] 1.02 | [3] 1.01 | [4] 0.994 | [5] 1 | [6] 1.05 | [7] 1 | [8] 1

O=C(O)Cc1sc(-c2ccccc2)nc1-c1ccc(Cl)cc1 [Fentiazac]
inactive: [1] 0.993 | [2] 1.03 | [3] 1 | [4] 1.02 | [5] 0.896 | [6] 0.947 | [7] 1 | [8] 0.98

Nc1ccc(S(=O)(=O)c2ccc(N)cc2)cc1 [Dapsone]
inactive: [1] 0.982 | [2] 0.994 | [3] 0.988 | [4] 1 | [5] 1.01 | [6] 1 | [7] 1 | [8] 0.994

COc1ccc2[nH]c([S+]([O-])Cc3ncc(C)c(OC)c3C)nc2n1 (stereo not given) [Tenatoprazole]
inactive: [1] 0.988 | [2] 1 | [3] 0.894 | [4] 0.998 | [5] 1.03 | [6] 1.06 | [7] 1 | [8] 0.963

CC(C)NNC(=O)c1ccncc1 [Iproniazide phosphate]
inactive: [1] 1.01 | [2] 1 | [3] 0.997 | [4] 1.02 | [5] 1.02 | [6] 1.03 | [7] 1.02 | [8] 0.992

Cc1ccc2c(c1)c1c3n2CCNC3CCC1 (stereo not given) [Pirlindole mesylate]
inactive: [1] 0.988 | [2] 0.999 | [3] 0.993 | [4] 0.964 | [5] 1.02 | [6] 1.03 | [7] 0.998 | [8] 0.992

CC(=O)CC(c1ccc([N+](=O)[O-])cc1)c1c(O)c2ccccc2oc1=O (stereo not given) [Acenocoumarol]
inactive: [1] 0.985 | [2] 1.01 | [3] 0.938 | [4] 0.991 | [5] 1.07 | [6] 1.06 | [7] 0.999 | [8] 0.999

CN1Cc2c(N)cccc2C(c2ccccc2)C1 (stereo not given) [Nomifensine maleate]
inactive: [1] 0.977 | [2] 1.01 | [3] 0.961 | [4] 0.94 | [5] 1 | [6] 0.987 | [7] 0.997 | [8] 1

CC1(C)O[C@@H]2C[C@H]3[C@@H]4C[C@H](F)C5=CC(=O)CC[C@]5(C)[C@H]4[C@@H](O)C[C@]3(C)[C@]2(C(=O)CO)O1 [Flurandrenolide]
inactive: [1] 1 | [2] 1.01 | [3] 1.03 | [4] 0.996 | [5] 1.06 | [6] 1.07 | [7] 0.996 | [8] 0.986

Cc1cccc(C)c1NC(=O)C(C)N (stereo not given) [Tocainide hydrochloride]
inactive: [1] 1 | [2] 0.967 | [3] 1.01 | [4] 0.985 | [5] 1.02 | [6] 1.02 | [7] 0.999 | [8] 1

CC(CN1c2ccccc2Sc2ccccc21)N(C)C (stereo not given) [Promethazine hydrochloride]
inactive: [1] 0.983 | [2] 1.03 | [3] 0.961 | [4] 0.957 | [5] 0.718 | [6] 0.682 | [7] 1 | [8] 0.98

Nc1ccc(S(=O)(=O)Nc2ccnn2-c2ccccc2)cc1 [Sulfaphenazole]
active: [3] 0.856
inactive: [1] 1 | [2] 1.01 | [4] 1.01 | [5] 0.989 | [6] 0.961 | [7] 0.998 | [8] 0.981

C[C@H]1C[C@@H]2[C@H]([C@@H](O)C[C@@]3(C)[C@H]2CC[C@]3(O)C(=O)CO)[C@@]2(C)C=CC(=O)C=C12 [Methylprednisolone, 6-alpha]
inactive: [1] 0.997 | [2] 0.998 | [3] 0.997 | [4] 0.993 | [5] 0.96 | [6] 0.982 | [7] 1 | [8] 1

CCN(CC)CC#CCOC(=O)C(O)(c1ccccc1)C1CCCCC1 (stereo not given) [Oxybutynin chloride]
inactive: [1] 0.977 | [2] 0.944 | [3] 0.935 | [4] 0.981 | [5] 0.976 | [6] 0.986 | [7] 0.999 | [8] 0.946

CCCc1cc(C(N)=S)ccn1 [Prothionamide]
inactive: [1] 1 | [2] 1 | [3] 1.01 | [4] 1 | [5] 0.988 | [6] 0.997 | [7] 0.987 | [8] 0.981

CC(=O)N[C@@H](CC(=O)O)C(=O)N[C@@H](CCC(=O)O)C(=O)O [Spaglumic acid]
inactive: [1] 1.03 | [2] 1.01 | [3] 1.02 | [4] 1.02 | [5] 1.01 | [6] 1.04 | [7] 1.01 | [8] 1

Clc1ccccc1CN1CCc2sccc2C1 [Ticlopidine hydrochloride]
inactive: [1] 0.975 | [2] 0.988 | [3] 0.947 | [4] 1.01 | [5] 0.986 | [6] 0.997 | [7] 0.967 | [8] 0.973

Clc1ccc(Cn2c(CN3CCCC3)nc3ccccc32)cc1 [Clemizole hydrochloride]
inactive: [1] 0.98 | [2] 0.988 | [3] 0.922 | [4] 0.986 | [5] 0.902 | [6] 0.857 | [7] 0.997 | [8] 0.949

CCCc1cc(=O)[nH]c(=S)[nH]1 [Propylthiouracil]
inactive: [1] 0.987 | [2] 0.991 | [3] 1 | [4] 0.993 | [5] 1.02 | [6] 1.05 | [7] 1.01 | [8] 0.996

CC(=O)OCC(=O)[C@@]1(O)CC[C@H]2[C@@H]3CCC4=CC(=O)CC[C@]4(C)[C@@]3(F)[C@@H](O)C[C@@]21C [Fludrocortisone acetate]
inactive: [1] 0.995 | [2] 0.988 | [3] 1 | [4] 1 | [5] 1.02 | [6] 1.04 | [7] 1.02 | [8] 0.981

CCN(CC)CCOC(=O)c1ccc(N)cc1 [Procaine hydrochloride]
inactive: [1] 1 | [2] 0.992 | [3] 1.01 | [4] 1 | [5] 1.02 | [6] 0.989 | [7] 0.992 | [8] 0.998

Nc1ccc(/N=N/c2ccccc2)c(N)n1 [Phenazopyridine hydrochloride]
inactive: [1] 0.969 | [2] 0.922 | [3] 0.927 | [4] 0.958 | [5] 1.03 | [6] 1.03 | [7] 0.989 | [8] 0.988

CCN(CC)CCNC(=O)c1cc(Cl)c(N)cc1OC [Metoclopramide monohydrochloride]
inactive: [1] 0.994 | [2] 0.978 | [3] 0.989 | [4] 0.993 | [5] 0.977 | [6] 0.971 | [7] 1 | [8] 1

Clc1ccc(CSC(Cn2ccnc2)c2ccc(Cl)cc2Cl)cc1 (stereo not given) [Sulconazole nitrate]
inactive: [1] 1.04 | [2] 1.06 | [3] 1.05 | [4] 1.02 | [5] 1.06 | [6] 1.08 | [7] 0.997 | [8] 0.911

NCCc1cc[nH]n1 [Betazole hydrochloride]
inactive: [1] 0.986 | [2] 0.97 | [3] 0.979 | [4] 0.968 | [5] 0.999 | [6] 1.02 | [7] 1 | [8] 0.999

c1ccc2c(c1)CCCC2C1=NCCN1 (stereo not given) [Tetrahydrozoline hydrochloride]
inactive: [1] 0.981 | [2] 0.981 | [3] 0.991 | [4] 0.996 | [5] 0.997 | [6] 1 | [7] 0.996 | [8] 1

CC(C(=O)O)c1cccc(Oc2ccccc2)c1 (stereo not given) [Fenoprofen calcium salt dihydrate]
inactive: [1] 0.995 | [2] 0.924 | [3] 0.945 | [4] 0.987 | [5] 0.99 | [6] 0.983 | [7] 1 | [8] 0.995

C[N+](C)(C)CCCCCC[N+](C)(C)C [Hexamethonium dibromide dihydrate]
inactive: [1] 0.947 | [2] 0.996 | [3] 0.971 | [4] 0.966 | [5] 0.992 | [6] 1 | [7] 0.99 | [8] 1.02
